VDR inh: Inhibitors of the vitamin D receptor (VDR): qHTS. Potency, µM, for inactives: max response, negative = inhibition, hits mostly inhibitors. Vitamin D3 receptor (Homo sapiens), P11473. actives 0.93% (n = 400,000). VDR-SRC2-3 peptide fluorescence polarization, 2 h. AID 504847, 2011
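Two reagent solutions held at 4 deg C in the dark were dispensed, compounds pinned at 23 nl, and the mixture incubated 2 h at room temperature. Read-out: fluorescence polarization of VDR–SRC2-3 peptide binding.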
TDP1 cell noCPT: qHTS for Inhibitors of human tyrosyl-DNA phosphodiesterase 1 (TDP1): qHTS in cells in absence of CPT; DT40 Tdp1-/- hTDP1 cells, no CPT, ATP luminescence, 48 h; Potency, µM (doses to about 46.2 µM), for the others: at the top dose activity change, negative = growth inhibition, hits mostly inhibitors; actives 15% (n = 420,000); note: nearly all actives have a fitted effect of over 55% in size
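Stably hTDP1-transfected Tdp1-null chicken DT40 cells were treated with library compounds minus camptothecin and grown for at least 48 hr at 37 °C, after which cellular ATP was quantified by luminescence.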
KAT2A inh: qHTS Assay for Inhibitors of GCN5L2; Histone acetyltransferase KAT2A (Homo sapiens), Q92830; GCN5L2 HAT assay, ThioGlo1 CoA-SH fluorescence; Potency, µM (doses to about 58.9 µM), for the others: at the highest dose activity change, negative = inhibition, actives largely listed as inhibitors; actives 0.21% (n = 390,000)
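Enzyme at 20nM final was mixed with library compounds for 15 min at room temperature. Peptide H3(1-25) at 75uM, acetyl-CoA at 70uM and ThioGlo1 at 50uM were then added. Plates were read immediately and after 20 min (Ex340nm/Em540nm).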
PLK1 PBD block: qHTS for Inhibitors of PLK1-PDB (polo-like kinase 1 - polo-box domain): Primary Screen | Plk1 PBD binding of FITC phosphopeptide, fluorescence polarization | Potency, µM, without a hit: max response, negative = inhibition, actives largely listed as inhibitors | Serine/threonine-protein kinase PLK1 (Homo sapiens), P53350 | actives 2.8% (n = 360,000) | AID 720504, 2013; note: series mostly up to about 57 µM; nearly all actives have a fitted effect of over 65% in size
DT40 TDP1 CPT: qHTS for Inhibitors of human tyrosyl-DNA phosphodiesterase 1 (TDP1): qHTS in cells in presence of CPT; chicken DT40 Tdp1-/-;hTDP1 cells + 20 nM CPT, ATP luminescence, 48 h; Potency, µM (doses to about 46.2 µM), without a hit: at the highest dose activity change, negative = growth inhibition, most hits filed as inhibitors; actives 12% (n = 420,000); AID 686979, 2013; note: nearly all actives have a fitted effect of over 55% in size
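Chicken DT40 Tdp1-/- cells complemented with human TDP1, 400 cells/well, exposed to compounds plus 20 nM camptothecin for at least 48 h at 37 C; viability read as ATP content by CellTiter-Glo luminescence.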
TDP1 block: qHTS Assay for Inhibitors of Tyrosyl-DNA Phosphodiesterase (TDP1) | Tyrosyl-DNA phosphodiesterase 1 (Homo sapiens), Q9NUW8 | recombinant TDP1, AlphaScreen DNA substrate cleavage | Potency, µM (series often up to 130 µM), inactives show at the top dose activity change, negative = inhibition, most hits filed as inhibitors | actives 0.28% (n = 350,000) | AID 485290, 2010; note: nearly all actives have a fitted effect of over 40% in size
Target sequence (Q9NUW8 whole entry, looked up): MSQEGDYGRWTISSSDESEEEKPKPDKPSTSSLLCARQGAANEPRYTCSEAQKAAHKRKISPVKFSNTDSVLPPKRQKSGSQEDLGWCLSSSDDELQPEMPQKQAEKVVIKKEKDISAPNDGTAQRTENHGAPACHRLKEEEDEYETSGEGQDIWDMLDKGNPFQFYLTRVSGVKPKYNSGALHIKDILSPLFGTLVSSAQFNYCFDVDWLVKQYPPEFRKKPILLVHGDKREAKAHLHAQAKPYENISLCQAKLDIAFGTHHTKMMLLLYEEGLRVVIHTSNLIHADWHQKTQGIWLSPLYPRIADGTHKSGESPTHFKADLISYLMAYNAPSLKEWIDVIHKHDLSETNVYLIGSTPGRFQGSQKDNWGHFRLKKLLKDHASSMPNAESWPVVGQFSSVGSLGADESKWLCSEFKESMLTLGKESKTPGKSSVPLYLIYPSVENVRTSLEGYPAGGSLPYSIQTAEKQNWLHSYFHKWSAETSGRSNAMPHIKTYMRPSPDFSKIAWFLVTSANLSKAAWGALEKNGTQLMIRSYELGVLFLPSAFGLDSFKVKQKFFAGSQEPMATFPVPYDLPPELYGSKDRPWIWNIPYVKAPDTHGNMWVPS
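Signal: AlphaScreen proximity between streptavidin donor and anti-FITC acceptor beads on intact substrate. Reaction: Tdp1 1 nM, substrate 15 nM final, 5 min RT after 15 min compound preincubation.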
* = called active by the depositor; ? = inconclusive; . = no result shown; [ ] = remark or other dose. Most compounds without a hit are left out; they make up all but 18% or so of the library. Calls come from the whole dose curve; as a rule, active = well fitted curve in the direction sought with a large enough effect; inconclusive = small, poorly fitted or top-dose-only effect, or another doubt; inactive = no such curve, though single readings can be large; an effect the other way counts as inactive or inconclusive. % is set by controls: 0 for no effect and ±100 for the full control effect; potency is the fitted concentration of half-maximal effect.

SMILES | VDR inh | TDP1 cell noCPT | KAT2A inh | PLK1 PBD block | DT40 TDP1 CPT | TDP1 block
Cc1nc(N2CCCCC2)sc1C(=O)c1cccc([N+](=O)[O-])c1 | -23.6% | ? | -0.1% | -12.2% | ? | 11.0%
Cc1nn(CC(=O)OCC(=O)Nc2c(C(C)C)cccc2C(C)C)c(C)c1[N+](=O)[O-] | -2.8% | ? | 0.7% | 29.9µM* | ? | 5.6%
CCN(CC)c1ccc(/C=N/n2nnnc2N)c(O)c1 | -2.6% | 16.4µM* | -2.6% | -4.9% | 14.6µM* | -1.1%
CC1(C(=O)N/N=C/c2ccc([N+](=O)[O-])o2)CC1(Br)Br (stereo not given) | -15.6% | 10.3µM* | -4.4% | -9.8% | 13µM* | 5.1%
COC(=O)N1[C@H]2CC[C@@]3(C)C=C(C)O[C@]1(C)C3c1ccccc12 | -2.7% | . | . | . | . | 8.7%
COc1ccco1 | 8.9% | . | -18.2% | . | . | 6.2%
COC(=O)c1ccc(CSc2ncnc3c2sc2nc(N4CCOCC4)c4c(c23)CCCC4)o1 | -8.3% | 18.4µM* | . | -19.5% | ? | .
O=C(C1CCN(S(=O)(=O)N2CCC3(CC2)OCCO3)CC1)N1CCN(Cc2ccccc2)CC1 | -8.4% | -7.2% | 7.8% | 1.1% | -12.2% | 3.1%
COc1ccc(/C=C2\SC(=S)N(CC(=O)NCCO)C2=O)cc1 | 21.2% | -5.9% | -11.0% | -2.5% | -24.1% | 8.9%
Cc1ccccc1C(=O)N(C)[C@H]1C[C@H]2c3[nH]c4ccccc4c3CCN2C(=O)[C@H]1[C@H](C)O | . | 20.6µM* | . | -5.1% | ? | .
O=C(CCCN1C(=O)/C(=C/c2cccs2)SC1=S)Nc1cccc(O)c1 | -3.2% | 16.4µM* | -14.8% | 0.7% | 20.6µM* | .
CC(C)(C)NC(=O)C(c1ccc(-c2ccccc2)cc1)n1c(=O)c(-c2cc3ccccc3[nH]2)nc2ccccc21 (stereo not given) | . | 14.6µM* | . | 10.3% | ? | .
Cc1cccc(NC(=O)c2nc[nH]c2C(=O)Nc2cc(Br)ccc2F)c1 | . | 8.2µM* | . | -9.1% | 13µM* | .
CCn1c(=O)n(CC2CCC(C(=O)NC(C)C)CC2)c(=O)c2sccc21 (stereo not given) | 4.8% | -4.3% | 1.5% | . | -2.5% | 3.2%
COc1ccccc1CNC(=O)CCc1c(C)nc2cc(-c3ccccc3OC)nn2c1C | 6.5% | ? | ? | -11.4% | ? | 2.3%
Cc1noc(C)c1-c1nc(NCc2ccccc2)c2ccccc2n1 | 35.5µM* | ? | 25.1µM* | . | ? | .
O=C(OCc1cc(=O)n2nc(-c3cccs3)sc2n1)c1ccc(Cl)cc1 | 6.7% | -15.9% | -8.2% | . | -12.8% | -3.2%
CC[C@]1(c2ncc[nH]2)Cc2ccccc2O1 | 6.6% | 23.7µM* | -9.2% | . | ? | 4.8%
CCOc1ccc(NC(=O)c2oc3ccccc3c2NC(=O)Cc2ccc(OC)c(OC)c2)cc1 | -5.8% | ? | -0.9% | . | ? | 1.3%
O=c1[nH]c(C2CCN(S(=O)(=O)Cc3ccccc3)CC2)nc2c1nnn2Cc1cccc(Cl)c1 | 1.3% | 18.4µM* | -3.3% | -11.1% | 16.4µM* | .
O=C(NCCC1CCCCN1S(=O)(=O)c1cccs1)C(=O)Nc1ccccc1 (stereo not given) | 13.7% | 23.1µM* | -4.2% | -16.0% | 16.4µM* | -2.3%
COc1cccc(CNC(=O)c2c(OC)cc(=O)n3c2CCN(C(=O)c2ccc(C)cc2C)CC3)c1 | . | -11.9% | . | . | -0.9%[9.04 µM] | .
CCc1ccc2[nH]c(=O)c(CN(CC3CCCO3)C(=S)NCc3ccco3)cc2c1 (stereo not given) | ? | ? | 0.4% | -10.3% | 20.6µM* | 6.8%

Assay outcomes (PubChem BioAssay)
